Experimental data published in PubChem BioAssay (NCATS).
Where “and” joins values, the source holds several entries; their conditions need not be identical. Identical values can stand only once. Inconclusive results are not listed. Calls of active or inactive are those of the source. The call rests on the fitted dose curve; in most records, active means well fitted curve in the direction sought with a large enough effect; inconclusive means small, poorly fitted or top-dose-only effect, or another doubt; inactive means no such curve, though single readings can be large; an effect the other way counts as inactive or inconclusive.

What was measured:
CRL-7250 [1] = test: Cytotoxic Profiling of Annotated Libraries Using Quantitative High-Throughput Screening (AID 1296008); conditions: Five cell lines viability, CellTiter-Glo ATP luminescence, 48-72 h; max response: hits give low values; further: nearly all actives have a fitted effect of over 60% in size; further: potency means the concentration at half of the fitted maximal effect; on max response: on the % scale 0 is the no-effect control and ±100 the full control effect
Outline: (§1)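 Compounds were pin-transferred onto cells and incubated 48 or 72 hr at 37 degree Celsius, 95% humidity. CellTiter-Glo was added, plates sat 10 min at room temperature, then ATP-coupled luminescence was imaged as the viability read-out.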

HaCat [2] = test: as above; conditions: Five cell lines viability, CellTiter-Glo ATP luminescence, 48-72 h; max response: hits give low values
Outline: as §1

KB-3-1 = test: as above; conditions: Five cell lines viability, CellTiter-Glo ATP luminescence, 48-72 h; max response: hits give low values
Outline: as §1

NIH3T3 [3] = test: as above; conditions: Five cell lines viability, CellTiter-Glo ATP luminescence, 48-72 h; max response: hits give low values
Outline: as §1

HACAT [4] = test: qHTS assay to identify novel small-molecules to repurpose for Merkel cell carcinoma treatment (AID 1296009); conditions: MCC and control cell lines, CellTiter-Glo viability, 72 h; at 44.8 µM (top of the series) unless noted; further: nearly all actives have a fitted effect of over 60% in size; further: potency means the concentration at half of the fitted maximal effect
Outline: (§2)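 Cells exposed to NPC (8-point) and MIPE (11-point) compound dilutions for 72 hr at 37 degree celsius; viability read by CellTiter-Glo luminescence, normalized to no-cell and DMSO in-plate controls.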

HEK293T = test: as above; conditions: MCC and control cell lines, CellTiter-Glo viability, 72 h; at 44.8 µM (top of the series) unless noted
Outline: as §2

MCC-13 = test: as above; conditions: MCC and control cell lines, CellTiter-Glo viability, 72 h; series mostly up to 46 µM
Outline: as §2

MKL-1 = test: as above; conditions: MCC and control cell lines, CellTiter-Glo viability, 72 h; series mostly up to 46 µM
Outline: as §2

MKL-2 = test: as above; conditions: MCC and control cell lines, CellTiter-Glo viability, 72 h; series mostly up to 46 µM
Outline: as §2

NIH3T3 [5] = test: as above; conditions: MCC and control cell lines, CellTiter-Glo viability, 72 h; at 44.8 µM (top of the series) unless noted
Outline: as §2

UISO = test: as above; conditions: MCC and control cell lines, CellTiter-Glo viability, 72 h; series mostly up to 46 µM
Outline: as §2

WaGa = test: as above; conditions: MCC and control cell lines, CellTiter-Glo viability, 72 h; series mostly up to 46 µM
Outline: as §2

CRL-7250 [6] = test: as above; conditions: MCC and control cell lines, CellTiter-Glo viability, 72 h; at 44.8 µM (top of the series) unless noted
Outline: as §2

MCC-26 = test: as above; conditions: MCC and control cell lines, CellTiter-Glo viability, 72 h; series mostly up to 46 µM
Outline: as §2

TAB113 = test: qHTS profiling for inhibitors of Plasmodium falciparum proliferation (AID 504749);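 further: 0% = DMSO vehicle and full inhibition = artemisinin control; nearly all actives have a fitted effect of over 60% in size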; conditions: P. falciparum in erythrocytes, SYBR Green DNA, 72 h; series mostly up to 28.7 µM
Outline: (§3)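 P. falciparum-infected erythrocytes (0.3% parasitemia, 2.5% hematocrit final) were exposed to compounds for 72 h at 37 C in 5% CO2, then lysed with SYBR Green buffer overnight at room temperature; parasite DNA fluorescence was normalized to artemisinin and DMSO controls.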

HEK293 = test: Cytotoxic Profiling of Annotated Libraries Using Quantitative High-Throughput Screening (AID 1296008); conditions: Five cell lines viability, CellTiter-Glo ATP luminescence, 48-72 h; max response: hits give low values; further: nearly all actives have a fitted effect of over 60% in size; further: potency means the concentration at half of the fitted maximal effect; on max response: on the % scale 0 is the no-effect control and ±100 the full control effect
Outline: as §1

C33A = test: Primary qHTS to identify gynecologic anti-cancer compounds using libraries of approved drugs and bioactive compounds (AID 1345084); conditions: Gynecologic cancer cell panel viability, ATPlite luminescence, 48 h; series mostly up to 57.5 µM; further: nearly all actives have a fitted effect of over 55% in size; further: potency means the concentration at half of the fitted maximal effect
Outline: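 Measured: luminescence after ATPlite addition (15 min, RT). Exposure: 48 h, 37 C, 5% CO2.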

W2 = test: qHTS profiling for inhibitors of Plasmodium falciparum proliferation (AID 504749); conditions: P. falciparum in erythrocytes, SYBR Green DNA, 72 h; series mostly up to 28.7 µM
Outline: as §3

TAB109 = test: as above; conditions: P. falciparum in erythrocytes, SYBR Green DNA, 72 h; series mostly up to 28.7 µM
Outline: as §3

TAB165 = test: as above; conditions: P. falciparum in erythrocytes, SYBR Green DNA, 72 h; series mostly up to 28.7 µM
Outline: as §3

CC(C)(C)[C@]1(O)C[C@@H]2OC(=O)C[C@@]23C(=O)O[C@@H]2OC(=O)[C@H](O)C213 (some centres undefined)
inactive: max response (CRL-7250 [1]) 2.16% | outcome (HaCat [2]) | outcome (KB-3-1) | outcome (NIH3T3 [3]) | outcome (HACAT [4]) | outcome (HEK293T) | Potency (MCC-13) | Potency (MKL-1) | Potency (MKL-2) | outcome (NIH3T3 [5]) | Potency (UISO) | Potency (WaGa)

O=S(=O)(F)Cc1ccccc1
inactive: outcome (CRL-7250 [1]) | max response (HaCat [2]) -8.02% | max response (KB-3-1) 3.23% | max response (NIH3T3 [3]) 3.32% | outcome (CRL-7250 [6]) | outcome (HEK293T) | Potency (MCC-13) | Potency (MCC-26) | Potency (MKL-1) | Potency (MKL-2) | Potency (UISO) | Potency (WaGa)

CN(C)[C@@H]1C(=O)C(C(N)=O)=C(O)[C@@]2(O)C(=O)C3=C(O)c4c(O)cccc4[C@@](C)(O)[C@H]3[C@H](O)[C@@H]12
inactive: Potency (TAB113) | max response (CRL-7250 [1]) -1.31% | outcome (HaCat [2]) | max response (KB-3-1) -7.87% and 0.265% and -1.24% | max response (NIH3T3 [3]) 4.97% | outcome (HACAT [4]) | outcome (HEK293T) | Potency (MCC-13) | Potency (MCC-26) | Potency (MKL-1) | Potency (MKL-2) | Potency (UISO) | Potency (WaGa)

Cc1c(N)nc([C@H](CC(N)=O)NC[C@@H](N)C(N)=O)nc1C(=O)N[C@H](C(=O)N[C@@H](C)[C@H](O)[C@@H](C)C(=O)N[C@@H](C(=O)NCCc1nc(-c2nc(C(=O)NCCC[S+](C)C)cs2)cs1)[C@@H](C)O)C(O[C@H]1O[C@H](CO)[C@H](O)[C@@H](O)[C@@H]1O[C@H]1O[C@H](CO)[C@@H](O)[C@H](OC(N)=O)[C@H]1O)c1cnc[nH]1 (some centres undefined)
inactive: Potency (MKL-2)
active: Potency (CRL-7250 [1]) 10.5 µM | Potency (HEK293) 526 nM | Potency (NIH3T3 [3]) 1.18 µM | Potency (WaGa) 3.72 µM

O=[N+]([O-])/N=C1\NCCN1Cc1ccc(Cl)nc1
inactive: max response (CRL-7250 [1]) -0.312% | max response (HaCat [2]) -1.41% | max response (KB-3-1) 6.99% and -6.61% | max response (NIH3T3 [3]) -2.1% | outcome (HEK293T) | Potency (MCC-13) | Potency (MCC-26) | Potency (MKL-1) | Potency (MKL-2) | Potency (UISO) | Potency (WaGa) | Potency (C33A)

O=C(N[C@H]1CN2CCC1CC2)c1ccc(Cl)cc1
inactive: outcome (CRL-7250 [1]) | outcome (HaCat [2]) | outcome (KB-3-1) | max response (NIH3T3 [3]) -6.97% | outcome (NIH3T3 [3]) | outcome (CRL-7250 [6]) | outcome (HACAT [4]) | outcome (HEK293T) | Potency (MCC-13) | Potency (MCC-26) | Potency (MKL-1) | Potency (MKL-2) | outcome (NIH3T3 [5]) | Potency (UISO) | Potency (WaGa) | Potency (C33A)

CSCC[C@@H](NC(=O)[C@@H](Cc1ccccc1)NC(=O)CNC(=O)CNC(=O)[C@@H](N)Cc1ccc(O)cc1)C(=O)O
inactive: max response (CRL-7250 [1]) 2.24% | outcome (HaCat [2]) | max response (KB-3-1) 3.04% | max response (NIH3T3 [3]) 2.68% | outcome (HACAT [4]) | Potency (MCC-13) | Potency (MKL-1) | Potency (MKL-2) | Potency (UISO) | Potency (WaGa)

OCCCBr
inactive: max response (CRL-7250 [1]) -6.12% | max response (HaCat [2]) -13% | max response (KB-3-1) -26.3% | max response (NIH3T3 [3]) -4.76% | outcome (HEK293T) inactive [at 92 µM] | Potency (MCC-13) | Potency (MCC-26) | Potency (MKL-1) | Potency (MKL-2) | Potency (UISO) | Potency (WaGa) | Potency (C33A)

CC(C)(C)C(O)C(Oc1ccc(Cl)cc1)n1cncn1 (centres undefined)
inactive: outcome (CRL-7250 [1]) | max response (HaCat [2]) 0.929% | max response (KB-3-1) -16.3% | max response (NIH3T3 [3]) 3.17% | outcome (CRL-7250 [6]) inactive [at 92 µM] | Potency (MCC-13) | Potency (MCC-26) | Potency (C33A)

C[C@@H]1CC[C@@]2(OC1)O[C@H]1C[C@H]3[C@@H]4CC=C5C[C@@H](O[C@@H]6O[C@H](CO)[C@@H](O[C@@H]7O[C@@H](C)[C@H](O)[C@@H](O)[C@@H]7O)[C@H](O)[C@@H]6O[C@@H]6O[C@@H](C)[C@H](O)[C@@H](O)[C@@H]6O)CC[C@]5(C)[C@@H]4CC[C@]3(C)[C@@H]1[C@H]2C
active: Potency (CRL-7250 [1]) 9.35 µM | Potency (HEK293) 3720 nM | Potency (KB-3-1) 8.33 µM | Potency (NIH3T3 [3]) 13.2 µM | Potency (MCC-26) 10.5 µM | Potency (MKL-2) 6.62 µM

C/C=C(/C)C(=O)O[C@H]1C(C)=C2[C@H]([C@@H]1OC(=O)CCCCCCC)[C@@](C)(OC(C)=O)C[C@H](OC(=O)CCC)[C@@]1(O)[C@H]2OC(=O)[C@@]1(C)O
active: Potency (CRL-7250 [1]) 0.0411 µM | Potency (HEK293) 29.1 nM | Potency (KB-3-1) 0.0461 µM | Potency (NIH3T3 [3]) 0.0517 µM | Potency (C33A) 20 µM

Cc1c(C(=O)Nc2cccc(C(F)(F)F)c2)cc(-c2ccccc2)n1CCCN1CCOCC1
active: Potency (HEK293) 14.8 µM and 14.6 µM
inactive: max response (CRL-7250 [1]) -26% and -3.59% | max response (KB-3-1) -13.2% | max response (NIH3T3 [3]) -26.5% and -21.7% | Potency (MCC-13) | Potency (MKL-1) | Potency (C33A)

COc1ccc(CC2NCCc3cc(OC)c(OC)cc32)cc1OC (centres undefined)
inactive: max response (CRL-7250 [1]) -3.56% | outcome (HaCat [2]) | max response (KB-3-1) -3.69% | max response (NIH3T3 [3]) -2.7% | outcome (HACAT [4]) | Potency (MCC-13) | Potency (MCC-26) | Potency (MKL-1) | Potency (MKL-2) | Potency (UISO) | Potency (WaGa)

CC(=O)OCC1=C(C(=O)O)N2C(=O)[C@@H](N)[C@@H]2SC1
inactive: Potency (W2) | outcome (CRL-7250 [1]) | max response (HaCat [2]) -5.82% | max response (KB-3-1) 0.594% | max response (NIH3T3 [3]) -7.48% | outcome (CRL-7250 [6]) | Potency (MCC-13) | Potency (MCC-26) | Potency (MKL-1) | Potency (MKL-2) | Potency (UISO) | Potency (WaGa)

O=C(O)C(Cl)Cl
inactive: Potency (TAB109) | Potency (TAB113) | Potency (TAB165) | Potency (W2) | outcome (CRL-7250 [1]) | outcome (HaCat [2]) | max response (KB-3-1) -7.1% and -3.84% | max response (NIH3T3 [3]) -3.68% | outcome (CRL-7250 [6]) | outcome (HACAT [4]) | outcome (HEK293T) | Potency (MCC-13) | Potency (MCC-26) | Potency (MKL-1) | Potency (MKL-2) | Potency (UISO) | Potency (WaGa) | Potency (C33A)
